Source: PubChem BioAssay AID1508602 (The Scripps Research Institute Molecular Screening Center, 2020)
“And” between values parts separate entries of the source, which are not always exact repeats. Equal entries are not always repeated. Out of some 650,000 compounds screened, about 6,800 (1%) were called active. No stated cut-off is given here; in the data, active means activation above about 4.9%; inactive means the rest. Shown is part of a subset that was picked to be rich in actives. Some structures have more than one record in an assay (separate samples or runs), and their calls can disagree.

Molecular target: G-protein coupled receptor 151 (Homo sapiens) (UniProt Q8TDV0)
Sequence (Q8TDV0 whole entry, looked up): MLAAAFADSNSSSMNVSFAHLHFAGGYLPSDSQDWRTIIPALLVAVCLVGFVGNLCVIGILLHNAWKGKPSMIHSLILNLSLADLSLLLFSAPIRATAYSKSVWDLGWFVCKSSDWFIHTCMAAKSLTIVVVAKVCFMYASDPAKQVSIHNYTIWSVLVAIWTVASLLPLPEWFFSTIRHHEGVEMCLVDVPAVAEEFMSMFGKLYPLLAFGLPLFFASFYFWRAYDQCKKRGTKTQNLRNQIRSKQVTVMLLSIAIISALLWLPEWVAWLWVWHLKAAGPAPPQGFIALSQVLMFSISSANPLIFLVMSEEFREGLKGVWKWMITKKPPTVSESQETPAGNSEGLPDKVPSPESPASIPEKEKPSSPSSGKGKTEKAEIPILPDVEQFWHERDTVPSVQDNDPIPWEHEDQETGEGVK
Assay: activators of human GPR151, primary screen, cell-based, PathHunter beta-arrestin, luminescence (AID 1508602);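 further: 0% = median of compound wells and 100% = cells with positive control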
Settings: PathHunter beta-arrestin GPR151 cells, at 11.2 µM, stronger effect = higher value

Row | SMILES | activation
1 | CC(C)(C)NC(=O)Cc1coc2ccc3ccccc3c12 | 5.9% (active)
2 | CCN1CCN(C(=O)Cn2nc(Cc3cccnc3)c3ccccc3c2=O)CC1 | 1.14% (inactive)
3 | Cc1nn(CC(=O)N(CC2CCCO2)C2CCS(=O)(=O)C2)c(C)c1[N+](=O)[O-] (stereo unspecified) | 0.461% (inactive)
4 | CCOC(=O)C1=C(C)N=c2s/c(=C\c3cccc(OC)c3OCC)c(=O)n2C1c1ccccc1OC(C)C (stereo unspecified) | 2.86% (inactive)
5 | O=C1CCCC2=C1C(c1ccccc1[N+](=O)[O-])c1c([nH]c(=O)[nH]c1=O)N2 (stereo unspecified) | -0.211% (inactive)
6 | COC(=O)c1c(NC(=O)Nc2ccc(Cl)c(Cl)c2)sc2c1CCCC2 | 8.57% (active)
7 | CCN1C(=O)C(=Cc2ccc(N3CCCC3)cc2C)C(=O)N(CC)C1=S | 2.62% (inactive)
8 | O=C(N/N=C/c1cccc(Cl)c1Cl)c1ccc(O)cc1 | 0.598% (inactive)
9 | O=C(c1cc([N+](=O)[O-])ccc1NC1CCCCC1)N1CCOCC1 | 9.09% (active)
10 | Cc1ccc(S(=O)(=O)NCc2nc3nc(C)cc(C)n3n2)cc1 | 10.6% (active)
11 | COCC(=O)Nc1c(I)c(C(=O)NCC(O)CO)c(I)c(C(=O)N(C)CC(O)CO)c1I (stereo unspecified) | 6.28% (active)
12 | O=C(Nc1ccccc1)c1cnc(N2CCC(N3CCOCC3)CC2)s1 | -1.62% (inactive)
13 | O=C(CN1C(=O)COc2ccc(Cl)cc21)Nc1ccccc1F | 0.859% (inactive)
14 | C#CCOc1ccc(C=C2C(=O)NC(=S)NC2=O)cc1Cl | -0.112% (inactive)
15 | O=C(Nc1cc(Oc2cccnc2)cc([N+](=O)[O-])c1)c1cc2nc(-c3ccc(F)cc3)cc(C(F)(F)F)n2n1 | 0.0201% (inactive)
16 | Cc1ccc([N+](=O)[O-])cc1NC(=O)CC12CC3CC(CC(C3)C1)C2 | 2.69% (inactive)
17 | Cc1[nH]n(-c2nc3c(c(=O)[nH]2)CCCC3)c(=O)c1CCO | -1.77% (inactive)
18 | Cc1ccc(CNC(=O)CN(C)S(=O)(=O)c2ccccc2)cc1 | -0.21% (inactive)
19 | O=c1sc2sc(=S)sc2s1 | -0.693% (inactive)
20 | CCCNC(=O)N1CCC2(CC1)OCc1ccccc1O2 | -0.163% (inactive)
21 | COc1ccc(-c2noc(Nc3ccc(F)cc3)n2)cc1OC | -0.36% (inactive)
22 | COc1ccc(N2CCN(c3nc(Nc4ccc(C)c(Cl)c4)nc(N4CCCC4)n3)CC2)cc1 | -0.777% (inactive)
23 | CCOc1ccc(NC(=O)/C(C#N)=C\c2ccc(OC)cc2)cc1 | -0.986% (inactive)

Row | SMILES | activation
24 | COc1ccc(C2CC(c3ccccc3)n3ncnc3N2)cc1 (stereo unspecified) | -0.25% (inactive)
25 | CC(=O)c1c(C)[nH]c(C(=O)Nc2cc(S(=O)(=O)N(C)C)ccc2C)c1C | 0.871% (inactive)
26 | O=C1NC2(CCN(CC3CCC=CO3)CC2)Oc2ccccc21 (stereo unspecified) | -0.166% (inactive)
27 | COc1ccccc1-n1c(C)nc2cc(C(=O)NCc3ccc4c(c3)OCO4)ccc21 | -0.911% (inactive)
28 | COc1ccccc1C1CCCN1C(=O)C1CCN(c2nc(C)c3ccccc3n2)CC1 (stereo unspecified) | 11.3% (active)
29 | CCCn1c(=N)c(C(=O)NCc2ccc(C)cc2)cc2c(=O)n3ccccc3nc21 | 1.57% (inactive)
30 | CCC(C)OC(=O)C1=C(C)NC2=C(C(=O)CC(c3ccccc3)C2)C1c1ccccc1OCc1ccccc1 (stereo unspecified) | 1.93% (inactive)
31 | CN(C)S(=O)(=O)c1cccc(C(=O)N2CCCc3ccccc32)c1 | 1.08% (inactive)
32 | Cc1cc(C)cc(N(C(C)C(=O)Nc2ccc(Cl)cc2)S(C)(=O)=O)c1 (stereo unspecified) | -1.25% (inactive)
33 | COc1cc(NC(=O)C2CC(c3ccccc3O)=NO2)c(OC)cc1Cl (stereo unspecified) | 5.74% (active)
34 | Cc1cncc2cccc(N3CCN(C(=O)C(N)c4ccc(Br)cc4)CC3)c12 (stereo unspecified) | 1.97% (inactive)
35 | O=C(Nc1ccc(NC(=O)c2cccnc2Cl)cc1)c1ccco1 | 0.162% (inactive)
36 | O=c1c(Cl)c(-c2ccccc2)oc2ccccc12 | -1.04% (inactive)
37 | COC(=O)C1=CN(CC2CCCO2)C=C(C(=O)OC)C1c1ccc(OC)c(O)c1 (stereo unspecified) | 1.3% (inactive)
38 | CCOC(=O)c1cccc(NC(=O)/C=C/c2ccc(Cl)cc2)c1 | -0.517% (inactive)
39 | Cc1ccc(-c2nc(-c3ccccc3Cl)no2)cc1 | 0.675% (inactive)
40 | COc1ccc(-c2cn3c(NC(=O)c4ccccc4)cnc3cn2)cc1 | -2.03% (inactive)
41 | COc1cc(Cl)c(CNCc2ccccc2)cc1OC | -1.13% (inactive)
42 | COc1ccc(OC)c(C2=NOC(C(=O)Nc3cccc(O)c3)C2)c1 (stereo unspecified) | 1.6% (inactive)
43 | COC(=O)Cc1ccc(NC(=S)N2CCC(C(N)=O)CC2)cc1 | -0.283% (inactive)
44 | CC(C)C[C@H]1NC(=O)[C@@H]2C[C@H](NCc3ccccc3)CN2C1=O | 2.09% (inactive)
45 | O=C(Cn1c(NCCO)nc2ccccc21)c1ccc(Cl)cc1Cl | 7.58% (active)
46 | COc1cccc(OC)c1C(=O)Nc1cc(C(=O)O)ccc1C | 1.75% (inactive)

Row | SMILES | activation
47 | COc1ccc(CNC2CCCN(c3nc(C)c4ccc(C)cc4n3)CC2)cc1OC (stereo unspecified) | -0.801% (inactive)
48 | CN(Cc1cccc(C(F)(F)F)c1)C(=O)CC1C(=O)NCCN1Cc1ccccc1 (stereo unspecified) | -0.0176% (inactive)
49 | O=C(NCCOc1ccccc1)c1cnc(Nc2cccnc2)s1 | 0.0811% (inactive)
50 | COc1ccc(S(=O)(=O)n2nc(-c3cc(OC)cc(OC)c3)cc2N)cc1 | -1.02% (inactive)
51 | CCOC(=O)C1=CN(c2ccc(OCC)cc2)C=C(C(=O)OCC)C1c1ccc(OC)cc1 | 0.997% (inactive)
52 | O=C(/C=C/Nc1ccccc1NS(=O)(=O)c1ccc([N+](=O)[O-])cc1)c1ccco1 | 6.93% (active)
53 | CC(C)(C)C1(O)CCN2C[C@H]3c4ccccc4CCc4cccc(c43)[C@@H]2C1 (stereo partly specified) | 7.83% (active) and 3.25% (inactive)
54 | CCC(=O)Nc1ccc(C(=O)c2ccccc2)cc1NC(=O)CC | 0.269% (inactive)
55 | O=C(Cc1ccc([N+](=O)[O-])cc1)Nc1cccc(Cl)c1 | -0.456% (inactive)
56 | CCc1cc(C(=O)COc2ccc([N+](=O)[O-])cc2)c(O)cc1O | -0.273% (inactive)
57 | CCCNC(=O)c1ccc(Cl)cc1[N+](=O)[O-] | 1.13% (inactive)
58 | O=C(NCc1ccc(F)cc1)c1nn2c(C(F)(F)F)cc(-c3cccs3)nc2c1Cl | 0.443% (inactive)
59 | CCOc1ccc(-n2c(C)nc3cc(C(=O)NCC(OCC)OCC)ccc32)cc1 | -0.917% (inactive)
60 | O=C1c2cccnc2C(=O)N1CCc1ccc(S(=O)(=O)N2CCCc3ccccc32)cc1 | -2.73% (inactive)
61 | O=C(CCc1nc2ccccc2[nH]1)N1CCC2(CC1)OCc1cc(Cl)ccc1O2 | -0.0529% (inactive)
62 | O=C(Nc1ccc(-c2nnc3n2CCCCC3)cc1)c1ccc(Br)o1 | -0.517% (inactive)
63 | CCOc1ccc(NC(=O)COc2cc(C)c(Cl)c(C)c2)cc1 | -0.356% (inactive)
64 | COc1cc(OC)cc(C(=O)Nc2ccc3c4c(cccc24)CC3)c1 | 16.6% (active)
65 | COc1ccc(CNCc2cccn2-c2sc(C)c(C)c2C(=O)O)cc1 | 0.477% (inactive)
66 | Cn1ccc(CC(=O)N2CCOc3ccc(CN4CCCC4)cc3C2)c1 | -0.228% (inactive)
67 | Cc1nnc(SCC(=O)NCc2ccccc2)s1 | 6.39% (active)
68 | O=C(N/N=C/c1ccc([N+](=O)[O-])cc1)c1cccc(I)c1 | -0.236% (inactive)
69 | COc1ccc(Cn2cc[nH]c(=O)c2=O)cc1 | -0.548% (inactive)

Row | SMILES | activation
70 | O=C(NNC1=NCCCCC1)c1ccc([N+](=O)[O-])cc1 | 4.83% (inactive)
71 | COc1ccc(C(=O)N2CCCN(c3nc4cc(C)c(C)cc4cc3C#N)CC2)cc1OC | 2.69% (inactive)
72 | CCc1ccc(CN2CCc3nnc(-c4ccccc4)n3CC2)o1 | -0.804% (inactive)
73 | COc1ccc(N/C=C(/C#N)c2nc(-c3ccc(F)cc3)cs2)c(OC)c1 | 1.79% (inactive)
74 | Cn1ccnc1SCc1cc(=O)c(OC(=O)c2c(F)cccc2F)co1 | 3.4% (inactive)
75 | CCOC(=O)CNC(=O)/C(=C\c1ccc2c(c1)OCO2)NC(=O)c1ccccc1OC | 2.88% (inactive)
76 | O=C(Nc1ccc2c(c1)C(=O)Nc1cc(Cl)ccc1O2)c1cccc(F)c1 | -0.172% (inactive)
77 | CCC1=C(C)c2cc3nc(C(=O)OCc4ccccc4)c(C)c-3c(C)n2C1C (stereo unspecified) | 5.68% (active)
78 | COc1ccc(-c2nnc(SCCC#N)o2)cc1 | 10.1% (active)
79 | CC(C)n1nccc1-c1nnc(NC(=O)Cc2ccc(F)cc2)o1 | 3.52% (inactive)
80 | CC(C)(C)c1ccc(C(=O)NCCC(=O)NCCc2ccccc2)cc1 | 0.46% (inactive)
81 | CCC1(c2ccc(Cl)cc2Cl)NC(=S)N(c2ccc(C)c(C)c2)N1 (stereo unspecified) | 6.17% (active)
82 | O=S(=O)(NCc1csc(-c2cccnc2)n1)c1ccc2ccccc2c1 | 5.9% (active)
83 | COc1cccc(/C=C/C(=O)c2cc3ccccc3oc2=O)c1 | -0.0229% (inactive)
84 | COCCOC(=O)C1=C(C)Nc2ccccc2S1 | 1.48% (inactive)
85 | COc1cccc(/C=C2/C(=O)NC(=O)N(c3ccccc3F)C2=O)c1 | 4.98% (active)
86 | O=[N+]([O-])c1ccccc1S(=O)(=O)NCCSCc1ccc(Cl)cc1 | -0.348% (inactive)
87 | O=C1CSC2=NCN(c3ccc(I)cc3)CN12 | 0.445% (inactive)
88 | O=C(Nc1ccccc1[N+](=O)[O-])c1ccc2ccccc2n1 | 0.441% (inactive)
89 | COc1cccc(/C=C(\C#N)c2nc3ccc(C)cc3[nH]2)c1OC | 13.2% (active)
90 | Cc1nc2nc(SCc3ccc([N+](=O)[O-])cc3)nn2c(C)c1Cc1c(F)cccc1Cl | 5.69% (active)
91 | CCN(CC)C(=O)C1CCCN(c2cccc(C(=O)NCCc3ccc(OC)cc3)c2)C1 (stereo unspecified) | -1.08% (inactive)
